Test results reported in PubChem BioAssay AID2111 (National Center for Advancing Translational Sciences (NCATS), 2009).
Unmarked numbers belong to inactive results. Activity calls are given as the source filed them. Calls come from the whole dose curve; as a rule, active = well fitted curve in either direction with a large enough effect; inconclusive = small, poorly fitted or top-dose-only effect; inactive = no such curve, though single readings can be large or run the other way.

These compounds were tested against Lysosomal alpha-glucosidase (Homo sapiens) (UniProt P10253) (assay: Confirmation of Inhibitors and Activators of Human alpha-Glucosidase From Spleen Homogenate Using an Alternate Red Fluorescent Susbtrate). Conditions: resorufin-glucoside fluorescence; series mostly up to 62.8 µM; activity change, negative = inhibition: at the top concentration.
Source text: NIH Chemical Genomics Center [NCGC] NIH Molecular Libraries Probe Production centers Network [MLPCN] MLPCN Grant: 1R03MH084841-01 Assay Submitter (PI): Wei Zheng NCGC Assay Overview: Alpha-glucosidase is responsible for hydrolysis of terminal, non-reducing 1,4-linked alpha-D-glucose residues with release of alpha-D-glucose. It is a lysosomal hydrolase that is required for the degradation of a small percentage (1-3%) of cellular glycogen in human. Deficiency of this enzyme results in glycogen-storage disease type II (GSDII), also referred to as Pompe disease, an autosomal recessive disorder. Structurally normal glycogen is accumulated in lysosomes and cytoplasm in affected patients, primarily in muscle tissues. Excessive glycogen storage within lysosomes may interrupt normal functioning of other organelles and leads to cellular injury. In turn, this leads to enlargement and dysfunction of the entire organ involved (eg, cardiomyopathy and muscle weakness). It has reported that the improper folding and trafficking of alpha-glucosidase resultinged from the genetic mutations may account for a significant number of Pomrope patients. […] We optimized this alpha-glucosidase assay in 1536-well plate format for identifying the novel small molecule inhibitors with the structures other than the sugar analogs in order to develop the new pharmacological chaperones. In particular, this assay is directed towards discovering compounds active in a more natural setting, tissue homogenate, that may have been missed by screens of the purified enzyme under more stringent conditions. This assay attempted to confirm hits from the primary screening using an alternate fluor than the primary screen used.
NCGC Assay Protocol Summary: This is a fluorogenic enzyme assay with Resorufin-alpha-D-glucopyranoside as the substrate and human spleen homogenate containing alpha-glucosidase as the enzyme preparation. Upon hydrolysis of this fluorogenic substrate, the resulting product, resorufin (which excites at 573 nm and emits at 610 nm) can be detected by a fluorescence plate reader. Data were normalized to the controls for basal activity (without enzyme) and 100% activity (with enzyme). The AC50 values were determined from concentration-response data modeled with the standard Hill equation. Assay buffer: 50 mM citric acid (titrated with potassium phosphate to pH 5.0), 0.01% Tween-20 (pH 5.0 is an optimal condition for this enzyme assay) 1536-well assay protocol for the alpha-glucosidase from human spleen homogenate: (1) Add 2 ul/well spleen homogenate (1 ug) (2) Add 23 nL compounds in DMSO solution. The final titration was 0.5 nM to 58 uM. (3) Add 2 ul of substrate (1 mM final) (4) Incubate at 37 C for 40 min (5) Add 2 ul stop solution (1M NaOH and 1M Glycine mixture, pH 10) (6) Detect the assay plate in a ViewLux plate reader (PerkinElmer) with […]. Keywords: Alpha-glucosidase, Pompe Disease, pharmacological chaperone, chaperone therapy, high throughput screening, alpha-glucosidase inhibitor, MLSMR, MLSCN, NIH Roadmap, qHTS and NCGC

Row | Compound | Potency | activity change, negative = inhibition [%]
1 | CCCN1CNc2c(c(=O)[nH]c(=S)n2CCc2cc(OC)cc(OC)c2)C1 | 7.94 µM (active) | 
2 | CC(=O)c1ccc(N2CCN(S(=O)(=O)c3ccc4c(c3)n(C)c(=O)n4C)CC2)cc1 |  | 0.436
3 | CC(=O)c1ccc(N2CCN(S(=O)(=O)c3ccc4[nH]c(=O)[nH]c4c3)CC2)cc1 |  | -4.25
4 | O=S(=O)(c1ccc(Cl)cc1)N1CCN(c2nc(-c3cccs3)nc3ccccc23)CC1 |  | 4.37
5 | COc1ccc(C#Cc2cnc(Cl)c3cncnc23)cc1OC |  | 7.5
6 | CCCN1CNc2c(c(=O)[nH]c(=S)n2CCC)C1 |  | -4.56
7 | CCCN1CNc2c(c(=O)[nH]c(=S)n2CCc2cccs2)C1 | 31.6 µM (active) | 
8 | O=c1[nH]cc(CCc2ccccc2)c2ncncc12 |  | -3.53
9 | COC(=O)c1ccc(N2CCN(S(=O)(=O)c3ccc4c(c3)CC(=O)N4)CC2)cc1 | 1.16 µM [inhibitor] (active) | 
10 | CCCN1CNc2c(c(=O)[nH]c(=S)n2CCc2ccc(C)cc2)C1 | 14.1 µM (active) | 
11 | O=C1Cc2cc(S(=O)(=O)N3CCN(c4ccc(F)cc4)CC3)ccc2N1 | 59.5 µM [inhibitor] (active) | 
